Compound activity from PubChem.
Compounds with a hit are over-represented: about 1.4% of the library has one in this group of screens.
V-ATPase pH = regulators of yeast V-ATPase proton pumping, primary screen, pHLuorin cytosolic pH fluorescence. AID 504577, 2011. response, % at 10 µM. S. cerevisiae. 350,000 tested, 0.37% active; in the data active means response mostly above about 7.3%, no sharp cut-off; inactive means mostly below about 5.4%; further: actives read high
HSV replic up = enhancers of HSV replication in host cells, fold increase, host cell viability; 220,000 tested, 0.005% active; maximum fold increase; HSV replication augmentation in cells; AID 1956, 2009; in the data active means maximum fold increase above about 1.5; tested in PC3 cells
TNF death inh = inhibitors of TNF-alpha triggered necroptosis, primary screen, cell-based, Jurkat FADD-/-, single concentration | Jurkat FADD-/- TNF necroptosis rescue, ATP luminescence, 24 h; 0 = TNF only, 100 = no-TNF cells | activation (protection from cell death), % at 10 µM | 220,000 tested, 0.068% active;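 active means activation, meaning protection from cell death, of at least 50% relative to plate controls; inactive means activation below 50%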;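 further: necroptosis triggered by 40 ng/mL TNF-alpha added together with compound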
zVAD death inh = inhibitors of zVAD-triggered necroptosis, primary screen, L929 cells; viability rescue, % at 10 µM; L929 zVAD necroptosis rescue, ATP luminescence, 24 h; with zVAD 60 µM; 220,000 tested, 0.38% active; AID 1377, 2008;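 active means activation, scaled between plate controls, above about 75%, limit read from the data; inactive means activation under that limit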
Wee1 degr inh = Wee1 degradation inhibitors, primary screen, cell-based, HeLa, Wee1K328M-luciferase, luminescence; Wee1-like protein kinase (Homo sapiens), P30291; HeLa Luc-Wee1K328M stability; 100% = proteasome inhibitor MG132 effect; reporter increase, % at 5 µM; 220,000 tested, 1.2% active;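 active means activation above the mean of all tested compounds plus 3 SD, set per screening run, cut at about 8.8% in these data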;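 further: cells exposed to compound for 20 h before luminescence read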
V-ATPase pH SP = yeast V-ATPase proton pumping modulators, confirmation, S. cerevisiae, pH-sensitive GFP, second cherry-pick | shares compounds with V-ATPase pH | S. cerevisiae pHLuorin cytosolic pH, V-ATPase proton transport | response, % at 10 µM | 980 tested, 2% active | AID 602197, 2012; in the data active means response above about 24%
Each line names hits and unclear results; the compound was inactive in the other large screens (follow-up assays come after a bar, where shown).

COC(=O)c1ccc(C2NC(=S)N(c3ccccc3)C(C)=C2C(=O)Nc2ccccc2OC)cc1 (stereo not drawn)	V-ATPase pH 11 | V-ATPase pH SP inactive
COC(=O)c1[nH]c2c(c1C)C(=O)CC(c1cccc(OC)c1)C2 (stereo not drawn)	V-ATPase pH 13 (no result: HSV replic up, TNF death inh, zVAD death inh, Wee1 degr inh) | V-ATPase pH SP inactive
COc1ccc(NC(=O)CN(C)S(=O)(=O)c2ccc3c(c2)CCC(=O)N3)c(OC)c1	none
CC(C)c1ccc2oc(=O)cc(CN3CCN(c4ccc(F)cc4)CC3)c2c1	none
CC(c1ccon1)N(C)Cc1c(C(=O)N(C)Cc2ccccc2)nc2ccccn12 (stereo not drawn)	V-ATPase pH 8.1 | V-ATPase pH SP inactive
CC(C)C(=O)Nc1cc(=O)[nH]c2ncnn12	V-ATPase pH 10 | V-ATPase pH SP inactive
CN(CC(=O)N1CCCCCC1)S(=O)(=O)c1ccccc1	none (no result: HSV replic up, TNF death inh, zVAD death inh, Wee1 degr inh)
Cc1ccnc(NC(=O)CCC(=O)c2cc(C)sc2C)c1	none (no result: HSV replic up, TNF death inh, zVAD death inh, Wee1 degr inh)
C/C(=N\Nc1ccccn1)c1cccs1	V-ATPase pH 21 | V-ATPase pH SP inactive
c1ccc(CCNC2=NCCCS2)cc1	none | V-ATPase pH SP inactive
Cc1ccc(-c2nc(CN(C)Cc3ccc4nccnc4c3)c(C)o2)s1	none
COc1ccc(S(=O)(=O)N2CCN(Cc3ccccc3)CC2)c(C)c1	none (no result: HSV replic up, TNF death inh, zVAD death inh, Wee1 degr inh)
COC(OC)C1(CCc2ccccc2)NC(=O)NC1=O (stereo not drawn)	none (no result: HSV replic up, TNF death inh, zVAD death inh, Wee1 degr inh)
Cc1ccc(C(=O)Nc2nccc(-c3cccs3)n2)cc1	V-ATPase pH 8.5 | V-ATPase pH SP inactive
COc1cccc(N2C(=O)c3ccncc3C2=O)c1	V-ATPase pH 12 (no result: HSV replic up) | V-ATPase pH SP inactive
CCOC(=O)/C=c1\sc2n(c1=O)CCN=2	none
COc1ccc(OC)c(S(=O)(=O)Nc2c(NC3CCCCC3)c3ccccc3oc2=O)c1	V-ATPase pH 9.2 (no result: HSV replic up, TNF death inh, zVAD death inh, Wee1 degr inh) | V-ATPase pH SP inactive
Cc1ccc2nc(CSc3nnc(-c4ccncc4)n3C)cc(=O)n2c1	none (no result: HSV replic up)
Cc1c(C(=O)O)sc(=S)n1-c1ccc(Cl)cc1	none | V-ATPase pH SP inactive
Cc1cc(N)ccc1NC(=O)CN1CCOCC1	none (no result: HSV replic up, TNF death inh, zVAD death inh, Wee1 degr inh)
NNC(=O)COc1cccc(C(F)(F)F)c1	V-ATPase pH 12 | V-ATPase pH SP inactive
CN(C)c1ccc(C(c2ccc(N(C)C)cc2)c2ccc([N+](=O)[O-])cc2)cc1	none
O=C(N1CCCC1)C12CC3CC(CC(C3)C1)C2	none
CCOC(=O)c1sc(=S)n(-c2ccc(Cl)cc2)c1C	none
COc1ccc(NC(=O)C2(S(=O)(=O)c3ccc(C)cc3)CC2)cc1OC	none (no result: HSV replic up, TNF death inh, zVAD death inh, Wee1 degr inh)
Cc1sc(NC(=O)Cc2ccc3c(c2)OCO3)nc1-c1ccc2c(c1)CCN2C(=O)c1ccc(F)cc1	V-ATPase pH 11 | V-ATPase pH SP inactive
O=C(c1ccc(N2CCCCS2(=O)=O)cc1)N1CCN(c2ccccc2F)CC1	none (no result: HSV replic up, TNF death inh, zVAD death inh, Wee1 degr inh)
C[C@H]1CN([C@@H](C)CO)C(=O)CCCn2cc(nn2)CO[C@@H]1CN(C)S(=O)(=O)c1cccc(F)c1	none (no result: HSV replic up, TNF death inh, zVAD death inh, Wee1 degr inh)
OCC1CCCCN1C(=S)Nc1cccc(Cl)c1 (stereo not drawn)	none
Cc1ccc(C(=O)OCC(=O)Nc2ccc(F)c(Cl)c2)o1	none (no result: HSV replic up, TNF death inh, zVAD death inh, Wee1 degr inh)
CN(C)CCNC(=O)c1cccc(S(=O)(=O)Nc2ccc(F)cc2)c1	V-ATPase pH 6.2 | V-ATPase pH SP inactive
COc1ccc2c(=O)cc(-c3ccccc3F)oc2c1	V-ATPase pH 5.7, Wee1 degr inh 9.4 | V-ATPase pH SP inactive
O=C(c1c(F)cccc1F)N1CCC(n2nnc3cc(C(F)(F)F)ccc32)CC1	none
Cn1c(=O)c2c(nc(NCc3ccc4c(c3)OCO4)n2Cc2ccccc2Cl)n(C)c1=O	none
CN(CCOc1ccc(-c2ccn(S(=O)(=O)c3ccc(Cl)cc3)n2)cc1)c1ccccn1	V-ATPase pH 10 | V-ATPase pH SP inactive
Cc1ccccc1NC(=O)CON=C(N)c1ccccc1	none (no result: HSV replic up, TNF death inh, zVAD death inh, Wee1 degr inh)
O=C(NC1CCCCCC1)c1ccc(OCC2CCCO2)cc1 (stereo not drawn)	V-ATPase pH 7.8 | V-ATPase pH SP inactive
